Calls of active or inactive are those of the source.
Experiments:
[1] = binders of probe aFSTL3 on microarray, primary screen, stem cell growth factor project, biochemical, small-molecule microarray, fluorescence 635/667 (AID 1064); conditions: higher = more signal;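 further: measures binding of the biotinylated anti-FSTL3 antibody to printed compounds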
[2] = binders from COS7 lysate, DM2A8 probe, primary screen, torsin A project, cell lysate, small-molecule microarray, fluorescence 635/667 (AID 1065); conditions: higher = more signal, COS7 lysate expressing mutant human TOR1A
[3] = binders of probe aFGF2 on microarray, primary screen, stem cell growth factor project, biochemical, small-molecule microarray, fluorescence 635/667 (AID 1067); conditions: higher = more signal;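 further: measures binding of biotinylated aFGF2 protein to printed compounds on slides; z-score merges feature fluorescence and signal-to-noise across triplicate slides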
[4] = binders of probe aFGF10 on microarray, primary screen, stem cell growth factor project, biochemical, small-molecule microarray, fluorescence 635/667 (AID 1071); conditions: higher = more signal;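 further: score merges 667 nm spot intensity and signal to noise from triplicate slides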
[5] = biological target: Neurogenic locus notch homolog protein 2 (Homo sapiens) (UniProt Q04721); assay: Notch2 binders on small-molecule microarrays, primary screen, biochemical, small-molecule microarray, 635 nm fluorescence, stem cell growth factors (AID 1073); conditions: Notch2 binding, higher = more signal
Sequence of Neurogenic locus notch homolog protein 2 (Homo sapiens) (Q04721 whole entry, looked up, canonical isoform): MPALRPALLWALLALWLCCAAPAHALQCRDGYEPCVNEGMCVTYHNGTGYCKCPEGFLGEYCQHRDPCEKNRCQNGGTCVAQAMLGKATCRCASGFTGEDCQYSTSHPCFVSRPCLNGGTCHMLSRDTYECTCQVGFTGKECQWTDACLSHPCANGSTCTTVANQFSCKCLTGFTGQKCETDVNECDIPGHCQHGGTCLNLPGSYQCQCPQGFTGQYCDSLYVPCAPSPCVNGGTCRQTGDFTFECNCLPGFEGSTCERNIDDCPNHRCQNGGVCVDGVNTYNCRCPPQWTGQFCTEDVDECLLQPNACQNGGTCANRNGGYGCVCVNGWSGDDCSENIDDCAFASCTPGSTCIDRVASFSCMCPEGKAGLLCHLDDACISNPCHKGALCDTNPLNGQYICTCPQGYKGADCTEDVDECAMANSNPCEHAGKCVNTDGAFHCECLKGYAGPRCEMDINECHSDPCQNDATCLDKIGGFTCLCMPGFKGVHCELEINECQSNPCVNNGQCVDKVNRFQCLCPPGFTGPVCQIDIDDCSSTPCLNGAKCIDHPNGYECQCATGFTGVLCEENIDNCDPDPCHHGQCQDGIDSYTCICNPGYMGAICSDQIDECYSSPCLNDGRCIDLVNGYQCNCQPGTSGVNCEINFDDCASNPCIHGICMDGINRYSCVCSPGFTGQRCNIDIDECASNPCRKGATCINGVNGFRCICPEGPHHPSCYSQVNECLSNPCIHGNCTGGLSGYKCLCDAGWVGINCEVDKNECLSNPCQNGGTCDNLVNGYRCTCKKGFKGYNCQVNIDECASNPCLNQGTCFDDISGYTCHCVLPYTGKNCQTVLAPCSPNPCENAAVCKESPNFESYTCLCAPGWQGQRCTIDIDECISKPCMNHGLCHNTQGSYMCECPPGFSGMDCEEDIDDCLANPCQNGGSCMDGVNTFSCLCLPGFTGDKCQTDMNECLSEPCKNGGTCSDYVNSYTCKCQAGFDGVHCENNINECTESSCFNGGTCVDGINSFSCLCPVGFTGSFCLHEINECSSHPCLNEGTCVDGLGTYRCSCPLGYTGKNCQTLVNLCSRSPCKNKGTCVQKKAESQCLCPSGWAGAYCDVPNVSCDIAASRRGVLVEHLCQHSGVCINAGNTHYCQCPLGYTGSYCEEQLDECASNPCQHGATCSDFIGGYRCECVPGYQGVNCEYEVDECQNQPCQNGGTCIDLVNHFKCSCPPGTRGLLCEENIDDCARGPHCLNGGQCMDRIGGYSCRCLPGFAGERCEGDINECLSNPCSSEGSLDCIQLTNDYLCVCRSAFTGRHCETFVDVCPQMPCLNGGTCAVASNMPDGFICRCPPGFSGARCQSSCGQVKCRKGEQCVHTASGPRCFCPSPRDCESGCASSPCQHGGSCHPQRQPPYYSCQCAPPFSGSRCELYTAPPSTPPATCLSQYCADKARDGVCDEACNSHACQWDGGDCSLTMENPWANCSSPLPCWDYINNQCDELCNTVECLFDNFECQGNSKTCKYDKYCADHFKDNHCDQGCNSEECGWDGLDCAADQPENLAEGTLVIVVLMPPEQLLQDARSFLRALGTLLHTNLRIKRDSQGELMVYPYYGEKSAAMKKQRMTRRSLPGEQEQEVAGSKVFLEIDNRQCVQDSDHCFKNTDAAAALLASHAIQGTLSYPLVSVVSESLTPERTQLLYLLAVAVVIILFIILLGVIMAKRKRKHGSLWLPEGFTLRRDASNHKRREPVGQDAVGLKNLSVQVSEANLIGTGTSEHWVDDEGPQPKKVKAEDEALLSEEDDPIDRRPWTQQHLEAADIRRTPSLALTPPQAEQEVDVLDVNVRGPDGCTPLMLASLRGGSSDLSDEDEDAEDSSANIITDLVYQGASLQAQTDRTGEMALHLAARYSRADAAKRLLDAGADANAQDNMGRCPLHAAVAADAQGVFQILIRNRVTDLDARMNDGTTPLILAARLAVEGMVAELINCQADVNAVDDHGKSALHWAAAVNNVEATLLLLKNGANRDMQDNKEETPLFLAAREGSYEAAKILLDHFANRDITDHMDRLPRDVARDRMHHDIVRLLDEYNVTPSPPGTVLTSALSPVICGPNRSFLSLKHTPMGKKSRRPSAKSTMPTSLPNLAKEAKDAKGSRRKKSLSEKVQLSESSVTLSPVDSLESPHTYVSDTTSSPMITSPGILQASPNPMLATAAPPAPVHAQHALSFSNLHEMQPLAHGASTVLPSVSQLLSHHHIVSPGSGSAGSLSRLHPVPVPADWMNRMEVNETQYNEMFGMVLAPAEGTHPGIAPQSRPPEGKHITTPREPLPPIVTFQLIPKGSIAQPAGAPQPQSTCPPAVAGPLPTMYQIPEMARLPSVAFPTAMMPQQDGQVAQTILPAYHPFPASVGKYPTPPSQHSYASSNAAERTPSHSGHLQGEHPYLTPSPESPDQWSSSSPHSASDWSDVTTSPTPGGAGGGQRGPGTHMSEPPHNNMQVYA

[6] = biological target: Pro-neuregulin-1, membrane-bound isoform (Homo sapiens) (UniProt Q02297); assay: NRG1 binders on small-molecule microarrays, primary screen, psychiatric disease protein project, biochemical, small-molecule microarray, fluorescence 635/667 (AID 1075); conditions: NRG1 binding, 635 nm fluorescence, higher = more signal;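 further: score combines 667 nm spot fluorescence with signal to noise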
Sequence of Pro-neuregulin-1, membrane-bound isoform (Homo sapiens) (Q02297 whole entry, looked up, the tested form may be a part, canonical isoform): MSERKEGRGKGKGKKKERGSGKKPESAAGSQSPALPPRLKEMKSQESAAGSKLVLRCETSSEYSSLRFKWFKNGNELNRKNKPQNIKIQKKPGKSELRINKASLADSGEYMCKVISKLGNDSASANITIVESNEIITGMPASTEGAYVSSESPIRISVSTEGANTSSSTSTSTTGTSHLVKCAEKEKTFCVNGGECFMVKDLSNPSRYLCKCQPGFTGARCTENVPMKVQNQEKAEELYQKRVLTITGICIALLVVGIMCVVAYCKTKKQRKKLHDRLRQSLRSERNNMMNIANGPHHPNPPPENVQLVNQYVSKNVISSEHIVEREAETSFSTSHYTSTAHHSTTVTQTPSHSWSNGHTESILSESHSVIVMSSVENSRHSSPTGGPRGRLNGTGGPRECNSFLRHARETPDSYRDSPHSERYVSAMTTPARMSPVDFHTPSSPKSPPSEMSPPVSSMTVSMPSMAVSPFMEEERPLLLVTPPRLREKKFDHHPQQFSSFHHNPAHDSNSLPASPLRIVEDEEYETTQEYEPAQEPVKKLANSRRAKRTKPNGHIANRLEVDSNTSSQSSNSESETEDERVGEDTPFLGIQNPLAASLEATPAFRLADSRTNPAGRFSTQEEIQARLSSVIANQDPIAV

[7] = system: Neuregulin-1 EGF-like domain; assay: binders of neuregulin-1 EGF-like domain, primary screen, biochemical, small-molecule microarray, 635 nm fluorescence (AID 1081); conditions: small-molecule microarray binding, higher = more signal;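 further: binding of the protein to compounds printed on small-molecule microarray slides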
[8] = FRG1 promoter luciferase signal modulators, primary screen, FRG1 inhibition for FSHD, cell-based, C2C12 myotubes, firefly/Renilla luciferase, luminescence (AID 1084); conditions: higher = more signal, called active from +8 up or from −8 down
[9] = binders of probe aFST on microarray, primary screen, stem cell growth factor project, biochemical, small-molecule microarray, fluorescence 635/667 (AID 1086); conditions: higher = more signal;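 further: score merges 667 nm fluorescence with signal-to-noise of each printed compound spot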
[10] = binders of probe aHhip on microarray, primary screen, stem cell growth factor project, biochemical, small-molecule microarray, fluorescence 635/667 (AID 1087); conditions: higher = more signal;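 further: score merges spot fluorescence at 667nm with spot signal to noise ratio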

SMILES	composite z-score [1]	composite z-score [2]	composite z-score [3]	composite z-score [4]	composite z-score [5]	composite z-score [6]	composite z-score [7]	z-score [8]	composite z-score [9]	composite z-score [10]
CC(C)N1CC=CC23O[C@@H]4C=CCOC(=O)[C@@H]4[C@H]2C(=O)N(CCO)[C@@H]3C1=O (stereo not given in full)	0.283	-1.72	-0.187	-0.484	-1.11	0.247	1.02	0.188 (inactive)	-0.634	-0.397
COCC1=C2[C@@H](CCc3ccccc3)OB(O)C[C@@H]2[C@@H]2C(=O)N(Cc3ccccc3)C(=O)[C@@H]2C1	-0.505	-0.138	-0.0419	0.135	-0.0585	0.0327	-0.0593	-3.66 (inactive)	-0.492	-0.201
O=C1C[C@]2(c3ccc([N+](=O)[O-])cc3)C(=O)N(CC(F)(F)F)c3cc(CO)ccc3[C@H]2N1CC12CC3CC(CC(C3)C1)C2	-0.127	0.0228	-0.101	0.0063	-0.284	-0.0962	0.988	-0.659 (inactive)	0.0443	-0.249
Cc1ccc(S[C@]2(C(=O)NC3CC3)CC(=O)N(C3CCCCC3)[C@@H]2c2ccc(CO)cc2I)cc1	-0.208	0.298	-0.0328	0.48	1.03	1.29	1.31	-4.48 (inactive)	0.431	0.118
O=C1O[C@@H](c2ccccc2)[C@@H](c2ccccc2)N2[C@@H](c3ccc(O)cc3)[C@]3(C(=O)Nc4ccc(C#CC5(O)CCCCCC5)cc43)[C@@H](C(=O)N3CCCCCCC3)[C@H]12	2.55	2	0.764	0.876	1.66	2.49	1.27	-0.849 (inactive)	2.79	0.67
CC(c1ccccc1)C(O)C1C=CC2C(=O)NC(=O)C2N1Nc1ccccn1 (stereo not given)	0.166	-0.0988	-0.044	0.306	1.5	0.142	1.33	1.14 (inactive)	0.421	-0.271
CCCN1C(=O)[C@]2(COC(c3ccc(OCCCO)cc3)=N2)Cc2ccccc21	0.955	0.325	0.0092	0.251	0.419	1.41	1.18	-0.0593 (inactive)	0.486	0.0044
COc1ccc(C(=O)Nc2cccc(CN3C(=O)[C@]4(O[C@H](CC(=O)N5CCC[C@H]5CO)[C@@H]([Si](C)(C)c5ccc(OC)cc5)[C@@H]4C)c4ccccc43)c2)cc1	-0.0422	0.717	0.0257	0.394	0.135	0.847	1.12	-1.22 (inactive)	0.156	-0.253
COC(=O)[C@@]1(Cc2ccc(OC)cc2)[C@H]2c3cc(C(=O)N4CCCC4)n(Cc4cc(F)cc5c4OCOC5)c3C[C@H]2CN1C(=O)c1ccccc1	0.152	-0.0429	0.275	0.535	1.74	2.29	1.28	1.61 (inactive)	0.83	1.14
CCCC[C@H]1OB(O)C[C@H]2C1=C(C)C[C@H]1C(=O)N(Cc3ccccc3)C(=O)[C@H]12	-0.573	0.383	0.0171	0.951	0.316	0.421	0.795	0.758 (inactive)	0.267	0.312
CCC[C@@H]1C=C(C(=O)O)[C@H](c2ccc(C)cc2)N1S(=O)(=O)c1ccc(C)cc1	-0.0973	0.0641	0.0485	0.854	1.35	1.79	1.26	-1.09 (inactive)	0.648	0.099
C=C(CCCC)/C(=C/C[C@H](OC(C)=O)c1ccc(CO)o1)c1cnc2ccccc2c1	-0.472	0.773	-0.0749	1.14	1.1	0.963	1.26	0.13 (inactive)	0.13	0.0505
COC(=O)[C@@]1(Cc2ccccc2)[C@H]2c3cc(C(=O)N4CCCC4)n(C)c3C[C@H]2CN1C(=O)c1ccccc1	0.483	-0.207	0.107	-0.0646	1.67	1.51	1.25	0.121 (inactive)	0.882	1.72
CCOC(=O)C1=CCC(C(C)(C)C)N(S(=O)(=O)c2ccc(C)cc2)C1 (stereo not given)	-0.735	2.2	0.0954	1.23	1.49	0.673	1.19	-2.07 (inactive)	0.533	0.0139
CCOC(=O)C1=CCC(c2ccc(C#N)cc2)N(S(=O)(=O)c2ccc(C)cc2)C1 (stereo not given)	0.657	0.359	0.165	0.446	1.67	1.32	1.27	-3.85 (inactive)	1.27	0.11
